Assay results taken from PubChem BioAssay AID1532 (PCMD, 2009).
The whole screen tested about 110,000 compounds, of which about 420 (0.38%) were called active. No stated cut-off is given here; in the data, active means inhibition above about 30% (passing the limit was not always enough); inconclusive means no clear call, values can overlap the other calls. The full list was thinned out, with actives kept by preference.

Test system: RmlC (dTDP-4-dehydrorhamnose 3,5-epimerase) and RmlD (dTDP-4-dehydrorhamnose reductase), coupled enzyme assay
Assay: RmlC and RmlD coupled enzyme inhibitors, primary screen, biochemical, 384-well, compound mixtures, retest (AID 1532)
Conditions: 384-well mixture HTS, at 5.5 µM, stronger effect = higher value
[1] = measured here: mean retest inhibition

c1ccc(-c2ccnc3nc(-n4cccc4)nn23)cc1
inhibition: -3.61% (inactive)

C=CCOC(=O)C1=C[C@H](c2ccc(Br)cc2)C[C@H](OCCCCO)O1
inhibition [1]: 3.33%

CN(C(=O)C1CCOC1)c1nnc(-c2cccnc2)s1 (stereo unspecified)
inhibition: -5.38% (inactive)

CCO[C@H]1OC(C(=O)N2CCN(Cc3ccccc3)CC2)=C[C@@H](c2cn(C(C)=O)c3ccccc23)[C@@H]1CCCO
inhibition: 77% (inactive)
inhibition [1]: 8.54%

CCOC(=O)C[C@H]1c2ccc(C(F)(F)F)cc2S(=O)(=O)N1c1ccccc1
inhibition: -16.1% (inactive)

CC1(OC(=O)CCc2ccccc2)C(=O)C=C2C=C(c3ccc(C#N)cc3)N(CCc3ccccn3)C=C2C1=O (stereo unspecified)
inhibition: 3.85% (inactive)

C=C1CCN([C@@H](Cc2ccccc2)C(=O)N2CCOCC2)S(=O)(=O)c2ccccc21
inhibition: -7.13% (inactive)

CCC(C)[C@@H](C(=O)N1CCNCC1)n1cc(CCCCN)nn1 (stereo partly specified)
inhibition: -10% (inactive)

COC(=O)Cc1cc(=O)oc2c(C)c(O)ccc12
inhibition: 115% (active)
inhibition [1]: 108%

COc1ccc(-c2nnc(SCC(=O)c3ccc4c(c3)OCCO4)o2)cc1
inhibition: -6.96% (inactive)

CCC1(CC)C(=O)C2=C3C1[C@H](C(=O)OC)C=C(C(=O)OC)C[C@H]3[C@H]1C(=O)N(Cc3ccccc3)C(=O)[C@H]1[C@H]2C (stereo partly specified)
inhibition: -0.95% (inactive)

COC(C[C@H](O)CC(=O)COCc1ccccc1)OC
inhibition: -6.86% (inactive)

CCO[C@H]1OC(C(=O)O)=C[C@@H](C2CCCCC2)[C@@H]1CCCO
inhibition: -6.81% (inactive)

CC(=O)Nc1ccc(NC(=O)c2sc3nc4c(c(-c5ccc(C)cc5)c3c2N)CCC4)cc1
inhibition: 47.9% (active)
inhibition [1]: 82.8%

C#CCCOC(=O)N1C2=NC(C(=O)OC)=C(C(=O)OC)[C@@H]3N(C)c4ccc(OC)cc4[C@]23C[C@H]1C(=O)OC
inhibition: -9.08% (inactive)

CCCn1c(=NC(C)=O)c(C(=O)OCC)cc2c(=O)n3ccccc3nc21
inhibition: 48.4% (active)
inhibition [1]: 60.1%

CC(Sc1nc2c([nH]c3ccccc32)c(=O)n1C)c1ccccc1 (stereo unspecified)
inhibition: -7.85% (inactive)

Cc1cc(C(=O)Nc2c(C)n(C)n(-c3ccccc3)c2=O)cs1
inhibition: -9.2% (inactive)

CCOC(=O)c1ccc(NC(=O)c2c(N)n(C)c(=O)[nH]c2=O)cc1
inhibition: 8.64% (inactive)

C[C@@H](C(=O)N1CCNCC1)n1cc(CCC(=O)O)nn1
inhibition: -10.6% (inactive)

CN(Cc1ccccc1)C(=O)COc1ccccc1
inhibition: -9.33% (inactive)

C/C=C(\C)C(=O)N1CC2(CC(c3cccc(NC(=O)CCCCC)c3)=NO2)C[C@@H]1C(N)=O (stereo partly specified)
inhibition: -5.61% (inactive)

C[C@@H]1NC(=O)c2cc([N+](=O)[O-])cc(F)c2NCCC[C@@H](C(N)=O)NC(=O)[C@H](CC(N)=O)NC1=O
inhibition: 5.67% (inactive)

CCCc1cc(=O)oc2c(C)c(O)c(CN3CCCCC3)cc12
inhibition: 125% (inactive)
inhibition [1]: 66.6%

CC(=O)N[C@H]1[C@H]([C@H](O)[C@H](O)CO)OC(C(=O)O)=C[C@@H]1O
inhibition: 1.59% (inactive)

CC(C)=CCC/C(C)=C/C(=O)O
inhibition: 2.81% (inactive)

COc1ccc(C(CC(=O)N2CCN(c3ccccc3)CC2)c2c(O)cc(OC)cc2OC)cc1 (stereo unspecified)
inhibition: 0.73% (inactive)

CCOC(=O)/C=C/c1ccc(C(F)(F)F)cc1S(=O)(=O)NC(C)(C)C
inhibition: 32.4% (inactive)
inhibition [1]: -3.06%

COc1ccc(CNC(=O)[C@@H]2CC=C[C@@H]3CCN(C4CC4)C(=O)[C@@H]32)cc1
inhibition: 4.14% (inactive)

C#CCOCCOCCOCCNc1nc(N2CCN(C(=O)[C@H](C(C)C)n3cc(CCO)nn3)CC2)nc(N2CCN(C(=O)[C@H](C(C)C)n3cc(CCO)nn3)CC2)n1
inhibition: -12.1% (inactive)

CCO[C@@H]1OC(C(=O)NC2CC2)=C[C@H](C)[C@H]1CCCO
inhibition: -10.3% (inactive)

COc1ccc(CNC(=O)C2(CC3CC(c4ccccc4)=NO3)CCN(C(=O)c3cccc(O)c3)CC2)cc1 (stereo unspecified)
inhibition: -4.7% (inactive)

O=C1NC[C@@H](Cc2ccc(O)cc2)N(CCc2cccc(F)c2)C1=O
inhibition: 6.42% (inactive)

CN1CCN(C(CNS(=O)(=O)c2cccs2)c2cccnc2)CC1 (stereo unspecified)
inhibition: -1.39% (inactive)

Cc1cn(C)c(=O)n(C)c1=O
inhibition: -2.57% (inactive)
